# Source: PubChem
# aSyn 5UTR act: Activators via SNCA 5'UTR binding, MLPCN; alpha-synuclein 5'UTR reporter, activators screen; activity score, % (tested at 7.5 µM), hits read low; 7.1% of 300,000 active; in the data active = activity score below about -60%
# The depositor's hits bear a star. A selection follows.
SMILES,aSyn 5UTR act
COc1ccc(C(=O)Cc2cc3ccccc3oc2=O)cc1,-125*
CC(C)c1ccc(/C=C2\CC/C(=C\C=N\N(C)C)C2=O)cc1,-73*
CN=c1scc(-c2ccccc2F)n1/N=C(\C)c1cccnc1,-163*
Oc1ccc(/C=C/c2ccc3cccc(O)c3n2)cc1Br,-200*
Cc1ccc(C(=O)Nc2cnc3ccccn3c2=O)cc1,-120*
COC(=O)Nc1nnc(/C=C/c2ccc(OC)cc2)s1,-109*
Brc1ccc2nc(-c3cccs3)c(NCC3CCCO3)n2c1 (configuration not stated),-175*
O=[N+]([O-])c1ccccc1OCCCOc1cccc2cccnc12,-96*
O=C(NCCc1cccs1)C1CC(c2ccc([N+](=O)[O-])cc2)=NO1 (configuration not stated),-157*
COc1cccc(-c2nc(=S)c3c(n2Cc2ccco2)CCCC3)c1,-89*
c1ccc(-c2ncc3c(ccc4ccccc43)n2)cc1,68
CCOc1ccc(N(CC(=O)Nc2cccc(C)c2)S(C)(=O)=O)cc1,-86*
O=C(O)c1cc(N/N=C/c2c(O)ccc3ccccc23)ccc1Cl,-66*
Cc1cc(C)c2c(N)c3ccccc3nc2n1,-623*
CCOC(=O)N1CCc2c(sc(NC(=O)C3COc4ccccc4O3)c2C(N)=O)C1 (configuration not stated),-109*
O=C(Nc1nc2ccccc2n1CCN1CCOCC1)c1cn(-c2ccccc2)nc1-c1ccccc1,83
Cc1ccc(C(=O)O/N=C(\N)c2cccnc2)cc1[N+](=O)[O-],-125*
CC(=O)Nc1ccc(NC(=O)C(C)OC(=O)/C(C#N)=C/c2ccc(N(C)C)cc2)cc1 (configuration not stated),-85*
CN(C)/C=N/c1ncc(C(=O)c2ccc3ccccc3c2)s1,-81*
CCc1cccc(NC(=O)c2ccc3c(=O)n4c(nc3c2)CCCCC4)c1,-127*
COc1cc2cc3c(N)c(C(=O)NCc4ccco4)sc3nc2cc1OC,-284*
CCC(C)NC(=O)c1cc(Cl)c(NC(=O)C2=C(C)OCCS2)cc1OC (configuration not stated),-62*
Nc1cccc(-c2cnc3ccccc3n2)c1,-99*
O=C(c1ccc2nc(N3CCCCC3)sc2c1)N1CCN(c2ccccn2)CC1,-112*
Cc1ccccc1NC(=O)CSC1=C(C#N)C(c2ccsc2)CC(=O)N1 (configuration not stated),-84*
SMILES,aSyn 5UTR act
O=C(Nc1ccccc1)OCCOc1ccccc1,-143*
COc1ccc(NC(=O)c2[nH]c(C)c(C(C)=O)c2C)cc1Cl,-77*
Cc1cnc(C(=O)Nc2nccs2)cn1,-81*
O=C(Nc1ccccn1)c1ccc2c(c1)S(=O)(=O)c1ccccc1C2=O,-90*
CC(C)S(=O)(=O)c1csc(C(=O)Nc2ccc(F)cc2)c1N,-100*
CC(=O)c1ccc(NC(=O)c2noc3c2CCCCC3)cc1,-87*
Clc1ccc(OCc2nc(-c3ccncc3)no2)c(Cl)c1,-132*
CC1CCc2cccc3c2N1c1cc(C#N)c(C#N)cc1O3 (configuration not stated),71
FC(F)(F)c1nnc2c(Sc3ccccc3)nc3ccccc3n12,-103*
CC1CCC(NC(=O)CCNS(=O)(=O)c2ccccc2)CC1 (configuration not stated),-62*
Nc1cc2nc[nH]c2cc1N,-100*
Cc1ccc(NC(=O)Cc2noc3ccccc23)cc1,-173*
Cc1cc(N2CCN(C)CC2)nc2ccc(NC(=S)NCCC(C)C)cc12,-86*
COCCN1Cc2cccc(C(=O)Nc3cccc(-c4nc5ccccc5[nH]4)c3)c2C1=O,-80*
Cc1ccc(-c2cc(-c3c(C)nn(C)c(=O)c3N)[nH]n2)cc1,-110*
O=C(NCCCC1CCCC1)C1CCC(=O)N(Cc2cccc(F)c2)C1 (configuration not stated),-161*
N#Cc1c(NC(=O)c2ccc([N+](=O)[O-])o2)sc2c1CCC2,-107*
COc1cc2c(cc1OC)C(c1ccccc1)N(C(=O)c1cccc(S(C)(=O)=O)c1)CC2 (configuration not stated),-67*
CCCCNC(=O)c1nnn(-c2ccccc2)c1N,-140*
CCn1nccc1C(=O)Nc1ccc(Cl)cn1,-96*
O=C(CSc1nnc(NC(=O)c2ccc(F)cc2F)s1)NC1CC1,-69*
O=C(Nc1cccc(F)c1)c1ccc2c(c1)OCO2,-149*
NN/C(=C\[N+](=O)[O-])Nc1ccccc1,-70*
CCOC(=O)c1cccc(NC(=O)/C=C/c2ccc3c(c2)OCO3)c1,106
O=C(Nc1ccc(F)cc1F)c1ccc2ncsc2c1,-120*
SMILES,aSyn 5UTR act
Cc1noc(C)c1COC(=O)c1ccc(-c2nc3ccccc3s2)s1,-206*
O=C(Nc1ccc2c(c1)OCCO2)NC1(C(F)(F)F)Oc2ccccc2O1,62
CCOc1ccc(-c2nnc(NC3=NCCCCC3)o2)cc1,-117*
CC(=O)CSc1ccc(-c2nc3cc(C)c(C)cc3[nH]2)cn1,121
COc1ccc2cc3c(N)c(C(=O)NCc4ccco4)sc3nc2c1,-192*
COc1cccc(-c2noc(C3CCCN(C(=O)c4ccccc4OC)C3)n2)c1 (configuration not stated),-85*
C[C@@H]1CN(C(=O)c2cc(COc3cccc(C(F)(F)F)c3)on2)C[C@H](C)O1,-138*
O=C(NCc1ccco1)c1sc2ccccc2c1Cl,-114*
O=C(CCCN1C(=O)S/C(=C\C=C\c2ccccc2)C1=O)Nc1ccc(O)cc1,-126*
O=C(Nc1cccc2ncccc12)c1cc([N+](=O)[O-])ccc1Cl,-62*
CSc1ccccc1NC(=O)COc1ccc(Cl)cc1,-62*
COc1ccccc1-c1cnn2c(NCCc3ccccc3)cc(C)nc12,-112*
C=CCNc1nc(Nc2ccccc2F)nc(OCC)n1,-122*
COc1ccc(Nc2nc3ccccc3s2)cc1,-159*
Cc1c(O)ccc(/C=N/Nc2nc(-c3cccnc3)nc3ccccc23)c1O,-77*
C/C(=C\C(=O)c1ccccc1)Nc1ccc2c(c1)OCO2,-115*
Cc1cc(/C=C(\C#N)C(=O)NC2CCCCCC2)c(C)n1C,-74*
Cc1ccc(C(=O)Nc2ccccc2Sc2ccccc2)cc1,-62*
Nc1c(-c2ccc(Cl)cc2)cnc2c(-c3ccccc3)cnn12,-205*
N/C(=N\OC(=O)c1cccc(Br)c1)c1ccccc1,-305*
c1ccc2c(c1)Cc1cc(CN3CCOCC3)ccc1-2,-113*
c1ccc(NC2=Nc3ccccc3CC2)cc1,-179*
OCCNCc1ccc(OCc2ccc(Cl)cc2Cl)cc1,-84*
COc1ccc(N=Cc2c(O)[nH]c3ccccc23)cc1,-144*
Nn1c(COc2ccc(Cl)cc2)nc2ccccc2c1=O,-67*
SMILES,aSyn 5UTR act
CCOC(=O)N1CCC(NC(=O)c2oc3c(F)cccc3c2C)CC1,-62*
O=C(CN1C(=O)S/C(=C\c2ccc(O)cc2)C1=O)c1ccccc1,-157*
Cc1cc2nc(-c3ccc(SCC(=O)Nc4ccc(S(=O)(=O)N5CCCC5)cc4)nc3)[nH]c2cc1C,-147*
Fc1ccc(-c2csc(Nc3ccccn3)n2)cc1,-77*
Nc1ccc2nc3c(c(Cl)c2c1)CCCC3,-88*
COc1ccccc1/C=C/C(=O)NCCc1ccccn1,-92*
COc1ccc(CN2C(=O)CS/C2=N/N=C/c2ccccc2)cc1,-64*
Cc1ccc(N=Cc2nc(-c3ccco3)oc2O)cc1,-69*
CC(=O)N/N=C/c1ccccc1OCCOc1cccc(C)c1,-76*
CSc1nsc(SCC(=O)Nc2ccc(OC(C)=O)cc2)n1,-124*
CC1CCCN(C(=O)Nc2ccc(Br)cc2Cl)C1 (configuration not stated),-91*
Cc1ccccc1NC(=O)Nc1ccc2c(c1)OCO2,-129*
c1ccc(Sc2ncnc3c2oc2ccccc23)cc1,-180*
